# “And” between values parts separate entries of the source, which are not always exact repeats. Identical values can stand only once. Some structures have more than one record in an assay (separate samples or runs), and their calls can disagree. The source made the active and inactive calls.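 How the source made its calls, unless noted: active means mean z-score across replicates of 1.96 or higher in either the MELAS or the Rieske mutant cell line; inactive means the rest.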
# Legend:
# [1] = MELAS cybrid and Rieske KO viability enhancers – cell-based, MELAS cybrids, Rieske KO mouse fibroblasts, CellTiter-Glo, primary screen (AID 1508586); settings: low glucose;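 further: z relative to plate mean and SD of compound and empty wells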
# [2] = target: NAD(+) hydrolase SARM1 (Homo sapiens) (UniProt Q6SZW1); test: blocking NAD cleavage by SARM1 SAM-TIR – cell lysate, NAD-Glo luminescence (AID 1508614;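 active means compound whose remaining NAD level is above about 45 nM, limit read from the data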); settings: SAM-TIR HEK293T lysate NADase, at 1 µM, stronger effect = higher value
# [3] = target: Mitogen-activated protein kinase 7 (Homo sapiens) (UniProt Q13164); test: Gal4-ERK5 driven luciferase induction – cell-based, HTS, primary screen (AID 1508626;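 active means luciferase signal above three times the same-plate solvent-only control wells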;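 further: luciferase driven by Gal4-ERK5 fusion binding five Gal4 sites before minimal TATA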); settings: HeLa Gal4-ERK5 transactivation, 18 h, at 5 µM, stronger effect = higher value
# [4] = blockers of cellular phospholipid synthesis – cell-based, LOPAC library, screen 4, primary screen (AID 1347384; call rule not given here); settings: animal cells, phospholipid biosynthesis inhibition screen; at 10 µM
# [5] = galactose survival enhancers in mitochondrial complex I cybrids – cell-based, galactose medium, ATP luminescence, primary screen (AID 1645843;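 active means z-score of at least 1.8 in each of two replicates, scored against plate mean and spread of sample wells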;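 further: positive z means more ATP and so rescue of galactose-driven cybrid death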); settings: complex I mutant cybrid cells, 72 h, stronger effect = higher value
# [6] = MELAS cybrid survival, CellTiter-Glo 48 h, stronger effect = higher value
# [7] = Rieske KO mouse fibroblast survival, CellTiter-Glo 72 h
# Sequence of Mitogen-activated protein kinase 7 (Homo sapiens) (Q13164 whole entry, looked up, the tested form may be a part): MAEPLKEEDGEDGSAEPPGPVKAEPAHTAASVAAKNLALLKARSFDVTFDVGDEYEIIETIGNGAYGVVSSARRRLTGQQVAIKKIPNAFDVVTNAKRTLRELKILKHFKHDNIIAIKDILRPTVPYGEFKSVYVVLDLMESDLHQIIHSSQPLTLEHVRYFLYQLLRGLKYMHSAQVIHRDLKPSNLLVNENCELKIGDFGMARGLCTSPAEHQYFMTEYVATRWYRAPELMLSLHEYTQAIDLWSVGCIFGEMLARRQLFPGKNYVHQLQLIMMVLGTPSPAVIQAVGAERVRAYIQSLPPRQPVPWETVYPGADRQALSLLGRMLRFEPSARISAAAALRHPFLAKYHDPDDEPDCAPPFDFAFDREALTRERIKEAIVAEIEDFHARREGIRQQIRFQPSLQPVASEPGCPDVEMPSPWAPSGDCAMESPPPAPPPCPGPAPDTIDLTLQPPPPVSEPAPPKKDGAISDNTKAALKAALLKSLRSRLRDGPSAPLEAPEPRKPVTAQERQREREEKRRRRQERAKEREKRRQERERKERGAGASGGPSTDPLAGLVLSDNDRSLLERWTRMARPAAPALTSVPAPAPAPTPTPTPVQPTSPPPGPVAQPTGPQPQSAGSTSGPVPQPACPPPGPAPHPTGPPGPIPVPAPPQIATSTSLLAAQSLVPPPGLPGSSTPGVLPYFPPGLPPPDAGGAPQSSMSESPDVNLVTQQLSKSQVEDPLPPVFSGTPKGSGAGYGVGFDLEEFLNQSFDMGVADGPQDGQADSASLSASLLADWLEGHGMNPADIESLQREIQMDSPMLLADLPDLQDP
# Sequence of NAD(+) hydrolase SARM1 (Homo sapiens) (Q6SZW1 whole entry, looked up, the tested form may be a part): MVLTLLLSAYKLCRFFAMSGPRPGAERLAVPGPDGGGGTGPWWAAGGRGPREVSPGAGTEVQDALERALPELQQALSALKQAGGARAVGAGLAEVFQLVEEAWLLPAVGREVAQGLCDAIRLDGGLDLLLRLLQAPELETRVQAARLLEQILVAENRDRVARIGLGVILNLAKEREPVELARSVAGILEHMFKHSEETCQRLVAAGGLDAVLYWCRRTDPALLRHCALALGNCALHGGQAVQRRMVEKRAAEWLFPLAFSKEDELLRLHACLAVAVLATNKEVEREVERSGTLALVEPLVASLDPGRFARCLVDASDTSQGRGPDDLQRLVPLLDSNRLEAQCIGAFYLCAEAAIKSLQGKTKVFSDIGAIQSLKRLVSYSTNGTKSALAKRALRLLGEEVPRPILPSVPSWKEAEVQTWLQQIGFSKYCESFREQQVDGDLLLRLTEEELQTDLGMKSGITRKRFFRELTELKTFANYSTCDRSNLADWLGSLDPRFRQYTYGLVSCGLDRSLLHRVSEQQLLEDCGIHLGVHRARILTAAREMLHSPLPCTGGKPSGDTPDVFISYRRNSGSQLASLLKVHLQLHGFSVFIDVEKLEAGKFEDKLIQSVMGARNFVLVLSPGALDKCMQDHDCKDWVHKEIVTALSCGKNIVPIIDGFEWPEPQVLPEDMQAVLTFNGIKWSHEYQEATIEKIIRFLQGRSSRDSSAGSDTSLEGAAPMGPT
SMILES,"z-score [1, 6]","z-score [1, 7]",remaining NAD [2],luciferase signal [3],outcome [4],z-score [5]
CC(=O)O[C@]1(C(C)=O)CC[C@H]2[C@@H]3C=C(Cl)C4=CC(=O)CC[C@]4(C)[C@H]3CC[C@@]21C,-0.83 (inactive),0.517,10 nM (inactive),76 AU (inactive),–,–
O=C1[C@H]2CCCC[C@H]2C(=O)N1CCCCN1CCN(c2nsc3ccccc23)CC1,1.02 (inactive),0.693,–,–,–,–
O=C1c2cccc3c2[C@H](CCC3)CN1[C@@H]1CN2CCC1CC2,0.942 (inactive),0.737,–,–,–,–
COc1ccc(CN(CCN(C)C)c2ccccn2)cc1,0.327 (inactive) and -0.721 (inactive),0.0359 and 0.287,18 nM (inactive),88 AU (inactive),inactive,-0.145 (inactive) and 0.84 (inactive) and 0.65 (inactive)
CN(C)CCC(c1ccccc1)c1ccccn1 (centres undefined),0.589 (inactive) and -0.102 (inactive) and 0.319 (inactive),-0.594 and -0.285 and 0.31,10 nM (inactive),44 AU (inactive),inactive,0.62 (inactive) and -0.17 (inactive)
CC(N)C(=O)OC(C)(C)Cc1ccc(Cl)cc1 (centres undefined),–,–,10 nM (inactive),92 AU (inactive),inactive,–
CCOC(=O)C1=C(C)NC(C)=C(C(=O)OC)C1c1cccc(Cl)c1Cl (centres undefined),-0.244 (inactive) and -0.163 (inactive) and -0.233 (inactive),-0.0889 and -0.113 and 0.553,10 nM (inactive),–,inactive,-1.02 (inactive) and -1.48 (inactive) and 1.76 (inactive)
CNCC(O)c1ccc(O)c(O)c1 (centres undefined),–,–,–,–,inactive,-1.02 (inactive) and -0.655 (inactive)
O=C(CCNNC(=O)c1ccncc1)NCc1ccccc1,-0.952 (inactive) and 0.716 (inactive),-0.171 and 0.697,10 nM (inactive),76 AU (inactive),inactive,0.035 (inactive) and 0.205 (inactive) and 0.305 (inactive)
COc1cc(C(=O)OCCCN2CCCN(CCCOC(=O)c3cc(OC)c(OC)c(OC)c3)CC2)cc(OC)c1OC,0.925 (inactive) and 0.274 (inactive),0.203 and 0.937,10 nM (inactive),–,inactive,-0.89 (inactive) and 0.995 (inactive) and -0.26 (inactive)
CSc1ccc2c(c1)C(N1CCN(C)CC1)Cc1ccccc1S2 (centres undefined),-0.294 (inactive) and -0.887 (inactive),0.279 and -1.2,10 nM (inactive),–,inactive,-1.29 (inactive) and -1.22 (inactive) and -2.1 (inactive)
CNC1(C)C2CCC(C2)C1(C)C (centres undefined),-0.287 (inactive) and -0.243 (inactive),0.191 and -0.476,–,108 AU (inactive),inactive,0.26 (inactive) and 0.15 (inactive)
Brc1c(NC2=NCCN2)ccc2nccnc12,-0.224 (inactive) and -0.413 (inactive),-0.21 and -1.29,–,–,inactive,0.235 (inactive) and -0.385 (inactive) and -0.11 (inactive)
Nc1ccc(N=Nc2ccccc2)c(N)n1,3.05 (active) and 0.049 (inactive) and 2.48 (active),0.473 and -0.21 and 1.1,10 nM (inactive),464 AU (active),–,-0.225 (inactive)
COC(=O)C1=C(C)NC(C)=C(C(=O)OCC(C)C)C1c1ccccc1[N+](=O)[O-] (centres undefined),-0.516 (inactive) and 0.43 (inactive) and -1.18 (inactive),0.274 and 1.45 and 0.961,10 nM (inactive),72 AU (inactive),–,-1.86 (inactive) and -2 (inactive)
Cc1scc2c1N(C(=O)CN1CCN(C)CC1)c1ccccc1NC2=O,0.644 (inactive) and 0.966 (inactive),0.467 and 0.592,10 nM (inactive),–,inactive,0.33 (inactive) and 0.02 (inactive) and 0.68 (inactive)
CC(=O)Oc1ccc(C(c2ccc(OC(C)=O)cc2)c2ccccn2)cc1,-0.393 (inactive) and -0.251 (inactive) and -0.144 (inactive),-0.124 and -0.26 and 0.348,10 nM (inactive),44 AU (inactive),–,-0.6 (inactive)
CC(=O)NS(=O)(=O)c1ccc(N)cc1,-0.241 (inactive) and 0.341 (inactive),-0.167 and 0.175,10 nM (inactive),64 AU (inactive),–,-0.2 (inactive)
CN1CCN(CC(=O)N2c3ccccc3C(=O)Nc3cccnc32)CC1,0.149 (inactive) and -0.644 (inactive),-0.103 and -0.194,10 nM (inactive),188 AU (inactive),inactive,1.01 (inactive) and 0.81 (inactive)
C#CCN(C)Cc1ccccc1,-0.298 (inactive) and 0.205 (inactive),-0.334 and 0.464,10 nM (inactive),60 AU (inactive),inactive,0.465 (inactive) and 0.37 (inactive)
Clc1ccccc1C(c1ccccc1)(c1ccccc1)n1ccnc1,-0.333 (inactive) and -0.755 (inactive),0.273 and 0.133,10 nM (inactive),72 AU (inactive),inactive,-1.52 (inactive) and -1.44 (inactive)
OCc1cc(C(O)CNCCCCCCOCCCCc2ccccc2)ccc1O (centres undefined),0.496 (inactive) and 0.0699 (inactive),-0.33 and 0.063,–,–,inactive,–
NS(=O)(=O)Cc1noc2ccccc12,0.598 (inactive) and -0.977 (inactive) and -0.661 (inactive),-0.432 and -0.0491 and -0.914,–,–,inactive,1.1 (inactive) and -0.005 (inactive) and 0.465 (inactive)
COC(=O)[C@H]1[C@H]2C[C@@H]3c4[nH]c5cc(OC)ccc5c4CCN3C[C@H]2C[C@@H](OC(=O)c2cc(OC)c(OC)c(OC)c2)[C@@H]1OC,0.355 (inactive),1.28,10 nM (inactive),64 AU (inactive),inactive,-0.19 (inactive) and -0.39 (inactive)
Cc1cccc(C)c1OCC(C)N (centres undefined),-0.0413 (inactive) and -0.119 (inactive),-0.286 and -0.0916,10 nM (inactive),52 AU (inactive),inactive,-0.045 (inactive) and 0.78 (inactive) and -0.055 (inactive)
CCCCC1C(=O)N(c2ccccc2)N(c2ccccc2)C1=O,0.0284 (inactive) and -1.01 (inactive) and 0.0538 (inactive),0.0743 and -0.296 and -0.0136,10 nM (inactive),156 AU (active),inactive,0.865 (inactive) and 0.7 (inactive)
CN1CCN(C2=Nc3ccccc3Oc3ccc(Cl)cc32)CC1,-0.155 (inactive) and 0.0915 (inactive),-0.224 and 0.0483,10 nM (inactive),132 AU (inactive),inactive,-0.48 (inactive) and -0.015 (inactive)
CN1CCC[C@@H]1CCO[C@](C)(c1ccccc1)c1ccc(Cl)cc1,-0.745 (inactive) and -0.186 (inactive),0.0285 and -0.556,10 nM (inactive),32 AU (inactive),–,-0.775 (inactive) and -1.7 (inactive)

# Reference: PubChem BioAssay
